Results on 15 sequences are retold here after PMC3218832.

Among the targets are RELARELA (p65 homodimer) (Homo sapiens, UniProt Q04206 1-307); p50p50 homodimer (Homo sapiens, UniProt P19838 7-356); RELB subunit;p50 subunit (Homo sapiens;Homo sapiens, UniProt Q01201;P19838 120-401;7-356).
Common to all, as to assay: protein binding microarray; high values mean tight binding
Conditions in all cases: dsDNA, one strand shown

In another experiment the target is T1, p52p52 homodimer (Homo sapiens, UniProt Q00653 4-332).
T1 sequence: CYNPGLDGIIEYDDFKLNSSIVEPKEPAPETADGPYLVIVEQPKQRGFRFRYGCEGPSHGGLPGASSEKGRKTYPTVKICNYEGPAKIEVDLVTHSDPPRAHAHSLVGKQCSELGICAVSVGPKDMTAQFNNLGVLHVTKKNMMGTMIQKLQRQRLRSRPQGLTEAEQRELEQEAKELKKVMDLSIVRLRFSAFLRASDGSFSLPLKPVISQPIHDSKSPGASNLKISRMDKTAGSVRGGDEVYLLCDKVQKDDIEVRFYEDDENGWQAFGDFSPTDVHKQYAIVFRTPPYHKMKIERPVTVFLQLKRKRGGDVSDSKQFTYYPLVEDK

The target of experiment [1] is RELA (p65) subunit of heterodimer;p50 subunit (Homo sapiens;Homo sapiens, UniProt Q04206;P19838 1-307;7-356).
Chain of RELA (p65) subunit of heterodimer;p50 subunit (Q04206 1-307, chain 1 of 2): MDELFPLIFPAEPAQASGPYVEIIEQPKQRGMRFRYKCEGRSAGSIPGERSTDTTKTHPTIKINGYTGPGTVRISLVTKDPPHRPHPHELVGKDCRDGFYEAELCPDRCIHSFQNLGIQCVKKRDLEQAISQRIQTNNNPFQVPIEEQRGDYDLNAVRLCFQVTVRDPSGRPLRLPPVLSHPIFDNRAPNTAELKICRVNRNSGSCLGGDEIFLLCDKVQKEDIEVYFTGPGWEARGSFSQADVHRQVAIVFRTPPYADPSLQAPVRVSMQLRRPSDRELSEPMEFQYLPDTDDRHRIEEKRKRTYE
Chain of RELA (p65) subunit of heterodimer;p50 subunit (P19838 7-356, chain 2 of 2): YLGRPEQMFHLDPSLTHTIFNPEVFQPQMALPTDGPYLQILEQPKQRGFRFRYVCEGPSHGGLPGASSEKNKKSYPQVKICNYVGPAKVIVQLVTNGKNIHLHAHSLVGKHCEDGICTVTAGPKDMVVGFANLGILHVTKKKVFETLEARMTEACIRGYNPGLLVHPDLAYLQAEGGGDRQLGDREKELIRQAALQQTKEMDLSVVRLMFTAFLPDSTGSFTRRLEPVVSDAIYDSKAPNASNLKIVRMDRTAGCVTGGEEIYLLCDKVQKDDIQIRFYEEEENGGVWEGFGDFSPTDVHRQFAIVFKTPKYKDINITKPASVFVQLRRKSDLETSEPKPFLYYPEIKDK
Experiment [2] concerns the target RELA (p65) subunit of heterodimer;p52 subunit (Homo sapiens;Homo sapiens, UniProt Q04206;Q00653 1-307;4-332).
The target of the next experiment is T2, RELB subunit;p52 subunit (Homo sapiens;Homo sapiens, UniProt Q01201;Q00653 120-401;4-332).
T2 sequence 1: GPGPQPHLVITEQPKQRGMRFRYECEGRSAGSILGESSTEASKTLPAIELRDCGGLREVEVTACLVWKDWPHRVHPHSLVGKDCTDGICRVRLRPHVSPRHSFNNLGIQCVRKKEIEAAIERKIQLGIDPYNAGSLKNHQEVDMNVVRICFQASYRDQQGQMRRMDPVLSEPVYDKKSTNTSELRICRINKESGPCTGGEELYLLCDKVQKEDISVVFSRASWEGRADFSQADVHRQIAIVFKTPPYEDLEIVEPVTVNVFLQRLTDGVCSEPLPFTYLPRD
T2 sequence 2: T1 sequence

Experiment [3] has as its target C-Rel subunit;p50 subunit (Homo sapiens;Homo sapiens, UniProt Q04864;P19838 1-285;7-356).
In experiment [4] the target is T3, C-Rel subunit;p52 subunit (Homo sapiens;Homo sapiens, UniProt Q04864;Q00653 1-285;4-332).
T3 sequence 1: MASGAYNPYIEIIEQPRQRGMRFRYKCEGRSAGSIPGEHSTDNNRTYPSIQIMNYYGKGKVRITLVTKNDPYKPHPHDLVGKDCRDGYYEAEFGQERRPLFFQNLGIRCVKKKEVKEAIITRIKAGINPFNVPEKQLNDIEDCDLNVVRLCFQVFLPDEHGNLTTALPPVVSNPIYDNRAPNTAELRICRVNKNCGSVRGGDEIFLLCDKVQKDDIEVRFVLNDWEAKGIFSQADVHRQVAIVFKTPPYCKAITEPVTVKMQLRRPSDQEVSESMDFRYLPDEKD
T3 sequence 2: T1 sequence

Chain of p50p50 homodimer (P19838 7-356): as the sequence (P19838 7-356, chain 2 of 2) above
Chain of RELARELA (p65 homodimer) (Q04206 1-307): as the sequence (Q04206 1-307, chain 1 of 2) above

GAATTTGTCCC: the binding signal came to 1.3 z-score in the experiment with RELARELA (p65 homodimer); 0.832 z-score with p50p50 homodimer; 0.9 z-score with p52p52 homodimer; 1.01 z-score in [1]; 0.944 z-score in [2]; 0.998 z-score with RELB subunit;p50 subunit. Besides, the binding signal was 0.873 z-score in the experiment with RELB subunit;p52 subunit, 1.27 z-score in [3] and 0.573 z-score in experiment [4].

Take AAGTTTCTCCC: the binding signal with RELARELA (p65 homodimer) amounted to 0.793 z-score; in the experiment with p50p50 homodimer, 0.601 z-score; in the experiment with p52p52 homodimer, 0.198 z-score; in [1] it was 0.383 z-score; in experiment [2] it was 0.17 z-score; in the experiment with RELB subunit;p50 subunit, 0.576 z-score. Further, the results for the binding signal (in the experiment with RELB subunit;p52 subunit; in experiment [3]; in experiment [4]) were 0.357 z-score, 0.423 z-score and 0.189 z-score, respectively.

In the case of CGAAGTGTCCT, the binding signal with RELARELA (p65 homodimer) is -0.41 z-score; with p50p50 homodimer it was -1.95 z-score; with p52p52 homodimer, -0.44 z-score; in experiment [1] it was -0.957 z-score; in [2], -0.797 z-score; with RELB subunit;p50 subunit it was -1.13 z-score. The binding signal with RELB subunit;p52 subunit was -0.796 z-score; in [3], -1.19 z-score; in [4], -0.64 z-score.

For GAGGAAATCCT, the binding signal was 0.229 z-score with RELARELA (p65 homodimer); -0.905 z-score with p50p50 homodimer; -0.463 z-score with p52p52 homodimer; -0.399 z-score in experiment [1]; -0.425 z-score in [2]; -0.858 z-score with RELB subunit;p50 subunit. Further, the binding signal with RELB subunit;p52 subunit was -0.718 z-score; in [3], -0.315 z-score; in experiment [4], -0.369 z-score.

As to CGGAACACCCT, the binding signal with RELARELA (p65 homodimer) is -0.222 z-score; with p50p50 homodimer, -0.182 z-score; with p52p52 homodimer, -0.238 z-score; in experiment [1], -0.453 z-score; in experiment [2], -0.316 z-score; in the experiment with RELB subunit;p50 subunit, -0.373 z-score. For the same sequence, the results for the binding signal (in the experiment with RELB subunit;p52 subunit; in experiment [3]; in experiment [4]) were -0.287 z-score, -0.444 z-score and -0.317 z-score, respectively.

As to AAAGTTCTCCT, the binding signal with RELARELA (p65 homodimer) was 0.015 z-score; with p50p50 homodimer, -1.02 z-score; in the experiment with p52p52 homodimer it was -0.659 z-score; in experiment [1], -0.601 z-score; in experiment [2] it was -0.834 z-score; in the experiment with RELB subunit;p50 subunit, -0.944 z-score. The binding signal with RELB subunit;p52 subunit was -0.822 z-score; in [3], -0.841 z-score; in experiment [4], -0.771 z-score.

Take AAGATCTCCCT: the binding signal came to 0.0704 z-score with RELARELA (p65 homodimer); 1.15 z-score with p50p50 homodimer; 0.499 z-score with p52p52 homodimer; 0.913 z-score in [1]; 0.528 z-score in experiment [2]; 1.16 z-score in the experiment with RELB subunit;p50 subunit. Besides, the binding signal in the experiment with RELB subunit;p52 subunit worked out at 1.02 z-score; in experiment [3] it was 0.475 z-score; in experiment [4] it was 0.202 z-score.

GGAGTAATCCC: the binding signal in the experiment with RELARELA (p65 homodimer) is 0.396 z-score; with p50p50 homodimer, -0.279 z-score; in the experiment with p52p52 homodimer, 0.000216 z-score; in [1], -0.0898 z-score; in experiment [2], -0.103 z-score; with RELB subunit;p50 subunit it was -0.277 z-score. In addition, the results for the binding signal (with RELB subunit;p52 subunit; in experiment [3]; in experiment [4]) were -0.368 z-score, 0.0858 z-score and 0.0188 z-score, respectively.

On to CGGTAGCCCCT, for which the binding signal in the experiment with RELARELA (p65 homodimer) was found to be 0.0258 z-score; with p50p50 homodimer, 0.991 z-score; with p52p52 homodimer, 0.543 z-score; in experiment [1] it was 0.402 z-score; in [2], 0.598 z-score; with RELB subunit;p50 subunit, 0.503 z-score. In addition, the binding signal with RELB subunit;p52 subunit came out at 0.728 z-score; in experiment [3], 0.38 z-score; in [4], 0.45 z-score.

Regarding AGAGTAGCCCT, the binding signal in the experiment with RELARELA (p65 homodimer) is -0.721 z-score; in the experiment with p50p50 homodimer it was -1.16 z-score; in the experiment with p52p52 homodimer, -0.729 z-score; in experiment [1], -0.963 z-score; in experiment [2], -0.869 z-score; with RELB subunit;p50 subunit, -0.78 z-score. Also, the values for the binding signal (with RELB subunit;p52 subunit; in experiment [3]; in experiment [4]) were -0.814 z-score, -1.22 z-score and -0.688 z-score, respectively.

CAGAACCTCCT: the binding signal with RELARELA (p65 homodimer) was -0.658 z-score; in the experiment with p50p50 homodimer, -1.31 z-score; with p52p52 homodimer, -0.791 z-score; in [1] it was -0.921 z-score; in experiment [2], -0.938 z-score; in the experiment with RELB subunit;p50 subunit, -0.924 z-score. Moreover, the binding signal in the experiment with RELB subunit;p52 subunit was -0.944 z-score; in experiment [3], -1.48 z-score; in [4], -0.853 z-score.

On to GGAGGGTCCCT, for which the binding signal in the experiment with RELARELA (p65 homodimer) is -0.115 z-score; with p50p50 homodimer, 0.371 z-score; with p52p52 homodimer, 0.534 z-score; in [1] it was 0.933 z-score; in experiment [2], 0.819 z-score; in the experiment with RELB subunit;p50 subunit, 0.287 z-score. For the same sequence, the binding signal in the experiment with RELB subunit;p52 subunit came out at 0.448 z-score; in experiment [3], 0.496 z-score; in experiment [4] it was 0.547 z-score.

For CGGTAACTCCC, the binding signal in the experiment with RELARELA (p65 homodimer) came to 1.08 z-score; in the experiment with p50p50 homodimer it was 0.598 z-score; with p52p52 homodimer, 1.03 z-score; in [1], 0.774 z-score; in [2], 0.795 z-score; in the experiment with RELB subunit;p50 subunit, 0.459 z-score. For the same sequence, the binding signal with RELB subunit;p52 subunit is 1.02 z-score; in experiment [3], 0.555 z-score; in experiment [4], 0.833 z-score.

For the sequence AGAGGGACCCT, the binding signal with RELARELA (p65 homodimer) was -0.966 z-score; in the experiment with p50p50 homodimer it was -0.326 z-score; with p52p52 homodimer it was 0.216 z-score; in experiment [1], -0.688 z-score; in [2] it was -0.129 z-score; in the experiment with RELB subunit;p50 subunit it was -0.226 z-score. Further, the binding signal in the experiment with RELB subunit;p52 subunit is -0.0964 z-score; in [3] it was -0.803 z-score; in [4], -0.355 z-score.

With GAGTTTCTCCT, the binding signal with RELARELA (p65 homodimer) is -0.323 z-score; with p50p50 homodimer it was -1.49 z-score; with p52p52 homodimer, -0.546 z-score; in [1], -0.596 z-score; in experiment [2], -0.78 z-score; with RELB subunit;p50 subunit, -0.911 z-score. Also, the binding signal was -0.855 z-score in the experiment with RELB subunit;p52 subunit, -0.907 z-score in experiment [3] and -0.692 z-score in experiment [4].
